PubChem BioAssay (Tox21)
Results filed as inconclusive are left out. Activity calls are given as the source filed them. Unless noted, calls come from the whole dose curve; as a rule, active = well fitted curve in the direction sought with a large enough effect in the repeat runs; inconclusive = weak or mixed curves; inactive = no such curve, though single readings can be large; an effect the other way counts as inactive or inconclusive.

Key:
[1] = qHTS assay for small molecule agonists of the p53 signaling pathway (AID 651631; calls by dose curve; note: nearly all actives have a fitted effect of over 15% in size)
Method in brief: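 Testing took place in human colorectal HCT-116 cells with stable p53RE-driven beta-lactamase. After 16 h of compound exposure at 37 °C, a FRET substrate was added and fluorescence recorded 2 h later.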

[2] = qHTS assay for small molecules that induce genotoxicity in human embryonic kidney cells expressing luciferase-tagged ATAD5 (AID 651632); note: nearly all actives have a fitted effect of over 15% in size
Method in brief: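 Genotoxicity read-out via ATAD5-luciferase: HEK293T cells, 16 hr compound incubation at 37C, Amplite detection.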

[3] = qHTS assay for small molecule agonists of the p53 signaling pathway - cell viability (AID 651633; calls by dose curve; note: series mostly up to about 83 µM; nearly all actives have a fitted effect of over 30% in size)
Method in brief: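 p53RE-bla cells, seeded at 4,000 per well and rested 5 h at 37 C/5% CO2, received compounds in DMSO for 16 h at 37 C. CellTiter-Glo was then added, and luminescence was read after 30 min at room temperature to gauge cytotoxicity.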

[4] = qHTS assay for small molecules that induce genotoxicity in human embryonic kidney cells expressing luciferase-tagged ATAD5 - cell viability (AID 651634; calls by dose curve; note: nearly all actives have a fitted effect of over 25% in size)
Method in brief: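 Live-cell protease activity (CellTiter-Fluor, fluorescence) indicates viability. HEK293T cells with luciferase-tagged ATAD5; 15.5 hr compound treatment at 37C.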

[5] = qHTS assay for small molecule disruptors of the mitochondrial membrane potential - cell viability (AID 720634; calls by dose curve;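 note: human HepG2 liver cancer cells; series mostly up to about 83 µM; nearly all actives have a fitted effect of over 20% in size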)
Method in brief: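 Human hepatoma HepG2 cells were treated for 1 hr with test chemicals, then given m-MPI dye and CellTiter-Glo. Cell viability reflects luminescence proportional to cellular ATP.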

[6] = qHTS assay for small molecule disruptors of the mitochondrial membrane potential (AID 720635)
Method in brief: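 HepG2 cells (2,000/well) attached overnight at 37C, then took compound for 1 hr at 37C, 5% CO2. Mito-MPS dye was added for 30 min; fluorescence was read at 490/535 nm (monomers) and 540/590 nm (aggregates).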

[7] = qHTS assay to test for compound auto fluorescence at 590 nm (red) in HepG2 cells (AID 720674)
Method in brief: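 Intrinsic compound fluorescence in the red window (Ex/Em 540/590 nm) is measured in attached HepG2 cells exposed for 1 hr, DMSO vehicle as baseline, benchmarked to Rose Bengal sodium.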

[8] = qHTS assay to test for compound auto fluorescence at 535 nm (green) in HepG2 cells (AID 720675)
[9] = qHTS assay to test for compound auto fluorescence at 460 nm (blue) in HEK293 cells (AID 720678)
Method in brief: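 Blue read-out at excitation 405 nm and emission 460 nm follows overnight compound exposure of HEK293 cells at 37C in 5% CO2. Activity is given as auto fluorescence equivalency to triamterene.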

[10] = qHTS assay to test for compound auto fluorescence at 590 nm (red) in HEK293 cells (AID 720679)
Method in brief: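 Red channel, Ex/Em 540/590nm; signal expressed as equivalency to Rose Bengal sodium. HEK293, 2,000 cells/well, 10% dialyzed FBS; 23 nL compound pinned after 4-5 hr attachment; overnight 37C/5% CO2 before reading.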

[11] = qHTS assay to test for compound auto fluorescence at 535 nm (green) in HEK293 cells (AID 720680)
[12] = qHTS assay to test for compound auto fluorescence at 460 nm (blue) in HEK293 cell free culture (AID 720681)
Method in brief: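 Test compounds were pinned into cell-free culture medium (DMEM with 10% FBS) and fluorescence was read directly at Ex/Em 405/460 nm. Signals were expressed as fluorescence equivalents of triamterene, with DMSO vehicle as control.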

[13] = qHTS assay to test for compound auto fluorescence at 535 nm (green) in HEK293 cell free culture (AID 720682)
Method in brief: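 DMEM + 10% FBS, cell-free; cpd or DMSO pinned in; Ex485/Em535 read; output as fluorescein-equivalent signal.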

[14] = qHTS assay to test for compound auto fluorescence at 590 nm (red) in HEK293 cell free culture (AID 720683)
Method in brief: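 Tox21 10K library compounds were pinned into cell-free DMEM with 10% FBS and fluorescence was read at excitation 540 nm. Activity is expressed as Rose Bengal sodium equivalency.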

[15] = qHTS assay to test for compound auto fluorescence at 590 nm (red) in HepG2 cell free culture (AID 720684)
Method in brief: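 Measured in medium alone (MEM containing 10% FBS) following pintool addition of compound; emission at 590 nm with 540 nm excitation, referenced to Rose Bengal sodium.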

[16] = qHTS assay to test for compound auto fluorescence at 460 nm (blue) in HepG2 cell free culture (AID 720685)
Method in brief: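 Compound (23 nL) or DMSO pinned into cell-free MEM with 10% FBS; blue fluorescence read at 405/460 nm excitation/emission, expressed as auto-fluorescence equivalency to triamterene.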

[17] = qHTS assay to test for compound auto fluorescence at 535 nm (green) in HepG2 cell free culture (AID 720686)
[18] = qHTS assay to test for compound auto fluorescence at 460 nm (blue) in HepG2 cells (AID 720687)
Method in brief: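 Cells (2,000/well in MEM with 10% FBS) attached overnight at 37 C, then were exposed to compound or DMSO for 1 hr at 37 C, 5% CO2. Fluorescence read at Ex/Em 405/460 nm, expressed as triamterene-equivalent signal.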

[19] = qHTS assay to identify small molecule antagonists of the glucocorticoid receptor (GR) signaling pathway - cell viability counter screen (AID 720693); note: nearly all actives have a fitted effect of over 55% in size
[20] = qHTS assay for identifying genotoxic compounds that show differential cytotoxicity against isogenic chicken DT40 cell lines with known DNA damage response pathways - wild type cell line (AID 743012); note: nearly all actives have a fitted effect of over 60% in size
Method in brief: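 Quantitative HTS on parental DT40 cells: 40 h compound treatment at 37 C/5% CO2, with viability then determined by CellTiter-Glo luminescence. Values serve as the DNA repair-proficient reference for differential cytotoxicity.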

[21] = qHTS assay for identifying genotoxic compounds that show differential cytotoxicity against isogenic chicken DT40 cell lines with known DNA damage response pathways - Rev3 mutant cell line (AID 743014); note: nearly all actives have a fitted effect of over 55% in size
[22] = qHTS assay for identifying genotoxic compounds that show differential cytotoxicity against isogenic chicken DT40 cell lines with known DNA damage response pathways - Rad54/Ku70 mutant cell line (AID 743015); note: nearly all actives have a fitted effect of over 60% in size
[23] = qHTS assay to identify small molecule antagonists of the androgen receptor (AR) signaling pathway - cell viability counter screen (AID 743033; note: nearly all actives have a fitted effect of over 45% in size)
[24] = qHTS assay to identify small molecule antagonists of the androgen receptor (AR) signaling pathway using the MDA cell line - cell viability counter screen (AID 743041; note: nearly all actives have a fitted effect of over 45% in size)
Method in brief: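 Viability counter screen run alongside the AR antagonist reporter: cells seeded 5 h before compound, R1881 added, 16 h incubation at 37C without CO2, fluorescent CellTiter-Fluor signal quantified.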

[25] = qHTS assay to identify small molecule antagonists of the thyroid receptor (TR) signaling pathway (AID 743065); note: series mostly up to about 70 µM; nearly all actives have a fitted effect of over 55% in size
Method in brief: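 GH3.TRE-Luc rat pituitary cells carrying two TR response elements driving luciferase were plated for 4 h, given compound plus 1 nM T3 (final), and incubated 23.5 h at 37 C. ONE-Glo luminescence measured reporter inhibition; CellTiter-Fluor fluorescence tracked cytotoxicity.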

[26] = test system: thyroid hormone receptor (rat, GH3 cells); test: qHTS assay to identify small molecule agonists of the thyroid receptor (TR) signaling pathway (AID 743066; calls by dose curve)
[27] = qHTS assay to identify small molecule antagonists of the estrogen receptor alpha (ER-alpha) signaling pathway - cell viability counter screen (AID 743074; calls by dose curve;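 note: HEK293 cells carrying ER-alpha-UAS-bla reporter stimulated with 17beta-estradiol; nearly all actives have a fitted effect of over 45% in size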)
[28] = qHTS assay to identify small molecule antagonists of the estrogen receptor alpha (ER-alpha) signaling pathway using the BG1 cell line - cell viability counter screen (AID 743081);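 note: compound given together with 17beta-estradiol as the ER stimulus; series mostly up to about 70 µM; nearly all actives have a fitted effect of over 45% in size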
Aromatase (Homo sapiens) = Aromatase (Homo sapiens) (UniProt P11511); test: qHTS assay to identify aromatase inhibitors (AID 743083); note: series mostly up to about 70 µM; nearly all actives have a fitted effect of over 55% in size
[29] = qHTS assay to identify aromatase inhibitors - cell viability counter screen (AID 743084)
[30] = qHTS assay to identify small molecule that activate the aryl hydrocarbon receptor (AhR) signaling pathway - cell viability counter screen (AID 743086)
Method in brief: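 HepG2-AhR-luc (HG2L7.5c1) cells, 4000/well, were preincubated 5 h at 37C, exposed to compound in qHTS format for 24 hr at 37C, then given CellTiter-Fluor for 30 min; viability was read as fluorescence in the reporter wells.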

[31] = target: Glucocorticoid receptor (Homo sapiens) (UniProt P04150); test: qHTS assay to identify small molecule antagonists of the glucocorticoid receptor (GR) signaling pathway (AID 720692; active = well fitted inhibition curve with a large enough effect in the signal ratio in the repeat runs, not every such curve was filed as active; the % refers to the signal ratio)
Method in brief: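 Fluorescence from cleaved LiveBLAzer B/G FRET substrate reports GRE-driven beta-lactamase in HeLa cells; compounds are tested against 5 nM dexamethasone (final) over 18 h at 37 C, substrate incubation 2 h at room temperature.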

[32] = qHTS assay to identify small molecule antagonists of the thyroid receptor (TR) signaling pathway - cell viability counter screen (AID 743064); note: nearly all actives have a fitted effect of over 50% in size
Method in brief: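 Viability of T3-stimulated (1 nM final) GH3.TRE-Luc cells is measured by CellTiter-Fluor fluorescence after 23.5 h compound exposure at 37 °C plus 30 min reagent incubation.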

[33] = target: Aryl hydrocarbon receptor (Homo sapiens) (UniProt P35869); test: qHTS assay to identify small molecule that activate the aryl hydrocarbon receptor (AhR) signaling pathway (AID 743085);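 note: HG2L7.5c1 human HepG2 liver cells with stably integrated DRE-driven firefly reporter; series mostly up to about 70 µM; nearly all actives have a fitted effect of over 15% in size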
Method in brief: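 A multiplexed format paired cell viability (CellTiter-Fluor fluorescence) with AhR-dependent luciferase output (ONE-Glo luminescence) in the same wells of HepG2 DRE-luc cells after 24 h compound exposure at 37C.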

Measured: Potency

Sequence of Aromatase (Homo sapiens) (P11511 whole entry, looked up): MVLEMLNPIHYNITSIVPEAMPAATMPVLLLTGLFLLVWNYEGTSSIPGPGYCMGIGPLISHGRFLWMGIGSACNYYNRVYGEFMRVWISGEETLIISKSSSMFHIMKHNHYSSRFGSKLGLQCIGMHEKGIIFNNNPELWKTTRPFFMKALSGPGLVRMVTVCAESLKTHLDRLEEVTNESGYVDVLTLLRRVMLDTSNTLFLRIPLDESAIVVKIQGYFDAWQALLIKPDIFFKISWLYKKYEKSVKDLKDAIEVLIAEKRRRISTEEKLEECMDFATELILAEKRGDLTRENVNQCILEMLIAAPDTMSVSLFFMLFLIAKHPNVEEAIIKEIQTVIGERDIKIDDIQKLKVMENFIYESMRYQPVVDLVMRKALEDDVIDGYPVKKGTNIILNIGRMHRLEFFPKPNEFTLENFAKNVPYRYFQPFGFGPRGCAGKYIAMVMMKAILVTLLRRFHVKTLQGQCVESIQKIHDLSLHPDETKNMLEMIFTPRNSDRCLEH
Sequence of Glucocorticoid receptor (Homo sapiens) (P04150 whole entry, looked up): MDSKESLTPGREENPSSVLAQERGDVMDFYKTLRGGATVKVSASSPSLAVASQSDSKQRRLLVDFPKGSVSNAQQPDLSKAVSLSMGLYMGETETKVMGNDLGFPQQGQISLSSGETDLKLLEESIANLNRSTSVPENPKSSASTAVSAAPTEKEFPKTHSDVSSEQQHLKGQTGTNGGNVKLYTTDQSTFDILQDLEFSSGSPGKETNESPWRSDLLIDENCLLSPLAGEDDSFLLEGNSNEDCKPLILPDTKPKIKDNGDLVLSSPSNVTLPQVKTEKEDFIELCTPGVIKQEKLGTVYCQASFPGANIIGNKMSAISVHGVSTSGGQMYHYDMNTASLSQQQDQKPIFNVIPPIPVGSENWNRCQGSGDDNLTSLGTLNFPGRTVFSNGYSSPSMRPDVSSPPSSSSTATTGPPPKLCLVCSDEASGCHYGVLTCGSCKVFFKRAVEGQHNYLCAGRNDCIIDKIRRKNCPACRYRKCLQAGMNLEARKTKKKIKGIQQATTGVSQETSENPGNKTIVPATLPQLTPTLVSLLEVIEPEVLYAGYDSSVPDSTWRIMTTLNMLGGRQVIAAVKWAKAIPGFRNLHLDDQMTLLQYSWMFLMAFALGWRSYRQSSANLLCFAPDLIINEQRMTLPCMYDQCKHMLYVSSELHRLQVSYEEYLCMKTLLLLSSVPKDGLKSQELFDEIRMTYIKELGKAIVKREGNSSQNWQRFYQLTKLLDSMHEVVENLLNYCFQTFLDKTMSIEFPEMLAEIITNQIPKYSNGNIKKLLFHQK
Sequence of Aryl hydrocarbon receptor (Homo sapiens) (P35869 whole entry, looked up): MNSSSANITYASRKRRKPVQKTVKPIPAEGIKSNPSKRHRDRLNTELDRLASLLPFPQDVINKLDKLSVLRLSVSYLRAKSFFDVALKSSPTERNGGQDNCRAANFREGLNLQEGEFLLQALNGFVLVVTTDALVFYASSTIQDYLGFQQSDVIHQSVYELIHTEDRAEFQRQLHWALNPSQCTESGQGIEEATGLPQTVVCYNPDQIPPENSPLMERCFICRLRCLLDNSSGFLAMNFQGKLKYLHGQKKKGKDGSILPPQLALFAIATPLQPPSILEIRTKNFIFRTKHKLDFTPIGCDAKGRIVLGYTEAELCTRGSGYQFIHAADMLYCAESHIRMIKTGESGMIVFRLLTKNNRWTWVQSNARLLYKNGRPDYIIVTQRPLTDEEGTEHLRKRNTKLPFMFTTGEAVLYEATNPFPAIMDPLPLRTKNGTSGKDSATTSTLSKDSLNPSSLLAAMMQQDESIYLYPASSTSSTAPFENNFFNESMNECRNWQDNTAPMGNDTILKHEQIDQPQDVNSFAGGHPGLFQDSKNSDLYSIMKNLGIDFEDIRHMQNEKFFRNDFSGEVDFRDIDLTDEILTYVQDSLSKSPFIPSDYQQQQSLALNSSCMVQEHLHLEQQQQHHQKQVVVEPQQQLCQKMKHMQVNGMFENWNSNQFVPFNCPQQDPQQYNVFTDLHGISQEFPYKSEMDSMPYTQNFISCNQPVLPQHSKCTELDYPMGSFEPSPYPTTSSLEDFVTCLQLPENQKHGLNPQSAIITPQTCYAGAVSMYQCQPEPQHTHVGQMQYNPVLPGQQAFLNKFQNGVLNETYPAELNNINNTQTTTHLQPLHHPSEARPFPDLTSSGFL

CNC(C)Cc1ccccc1 (configuration not stated)
not listed: [31] | [32] | [33]
inactive: all other assays above

CCN(CC)/[N+]([O-])=N/O
not listed: [1] | [2] | [4] | [6] | [20] | [21] | [22] | [23]
inactive: all other assays above
